# Experiments:
# Assay in all cases: DAPPL (digital affinity profiling via proximity ligation, sequencing); 10 mM Tris-HCl pH 7.5, 50 mM NaCl, 1 mM DTT, 4% glycerol, room temperature, 30 min; GST-TFs on glutathione beads, 16-mer random dsDNA library, 0.1% formaldehyde crosslink after washing; high values mean tight binding
# [1] = molecular target: T1, FEV (Homo sapiens, UniProt Q99581 1-238); conditions: protein: recombinant; tags: N-terminal GST; dsDNA, one strand shown
# T1 sequence: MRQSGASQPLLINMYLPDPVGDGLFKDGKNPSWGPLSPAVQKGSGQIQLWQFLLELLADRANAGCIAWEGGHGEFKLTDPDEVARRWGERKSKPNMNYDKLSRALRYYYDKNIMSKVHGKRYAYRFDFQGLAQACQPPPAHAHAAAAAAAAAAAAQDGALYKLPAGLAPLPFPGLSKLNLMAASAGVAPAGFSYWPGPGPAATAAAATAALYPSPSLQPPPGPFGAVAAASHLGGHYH
# In short: (§1)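 Human transcription factors carrying a GST fusion were produced in yeast, bound to glutathione beads, tagged with DNA barcodes and pooled together with a tag-only sample. Each pool was held with 200 nmole of a random double-stranded 16-mer DNA library in Tris/NaCl/DTT/glycerol buffer for 30 min at room temperature, then washed, crosslinked in 0.1% formaldehyde, proximity-ligated with BsaI/T4 ligase (1 h, 37 °C), PCR-amplified and sequenced on an Illumina NextSeq500. Binding signal is the read frequency of each hexamer for a given factor divided by its frequency in the tag-only sample.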
# [2] = molecular target: ETV5 (Homo sapiens, UniProt P41161 1-510); conditions: protein: recombinant; tags: N-terminal GST; dsDNA, one strand shown
# In short: as §1
# [3] = molecular target: HSF1 (Homo sapiens, UniProt Q00613 1-529); conditions: protein: recombinant; tags: N-terminal GST; chain copies: 3; dsDNA, one strand shown
# In short: as §1
# [4] = molecular target: T2, SPIC (Homo sapiens, UniProt Q8N5J4 1-248); conditions: protein: recombinant; tags: N-terminal GST; dsDNA, one strand shown
# T2 sequence: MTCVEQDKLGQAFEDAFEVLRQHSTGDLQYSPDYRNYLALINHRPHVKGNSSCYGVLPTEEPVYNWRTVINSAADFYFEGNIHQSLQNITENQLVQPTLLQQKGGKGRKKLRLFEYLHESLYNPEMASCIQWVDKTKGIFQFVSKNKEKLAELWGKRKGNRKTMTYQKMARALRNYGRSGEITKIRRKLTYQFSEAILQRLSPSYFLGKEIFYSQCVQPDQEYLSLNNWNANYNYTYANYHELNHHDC
# In short: as §1
# [5] = molecular target: ELF4 (Homo sapiens, UniProt Q99607 1-663); conditions: protein: recombinant; tags: N-terminal GST; dsDNA, one strand shown
# In short: as §1
# [6] = molecular target: T3, ELK4 (Homo sapiens, UniProt P28324-2 1-405); conditions: protein: recombinant; tags: N-terminal GST; dsDNA, one strand shown
# T3 sequence: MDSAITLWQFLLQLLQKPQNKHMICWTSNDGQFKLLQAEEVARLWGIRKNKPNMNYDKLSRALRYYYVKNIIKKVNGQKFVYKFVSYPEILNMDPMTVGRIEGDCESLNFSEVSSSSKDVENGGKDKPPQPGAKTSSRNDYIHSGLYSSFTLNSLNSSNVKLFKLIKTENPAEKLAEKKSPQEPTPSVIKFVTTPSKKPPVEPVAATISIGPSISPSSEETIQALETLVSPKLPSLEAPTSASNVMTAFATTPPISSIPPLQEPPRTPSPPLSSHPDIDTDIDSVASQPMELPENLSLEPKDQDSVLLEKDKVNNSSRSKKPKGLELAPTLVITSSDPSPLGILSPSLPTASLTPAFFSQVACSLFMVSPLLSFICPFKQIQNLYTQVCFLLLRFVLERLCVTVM
# In short: as §1
# [7] = molecular target: T4, ETV2 (Homo sapiens, UniProt O00321 1-342); conditions: protein: recombinant; tags: N-terminal GST; dsDNA, one strand shown
# T4 sequence: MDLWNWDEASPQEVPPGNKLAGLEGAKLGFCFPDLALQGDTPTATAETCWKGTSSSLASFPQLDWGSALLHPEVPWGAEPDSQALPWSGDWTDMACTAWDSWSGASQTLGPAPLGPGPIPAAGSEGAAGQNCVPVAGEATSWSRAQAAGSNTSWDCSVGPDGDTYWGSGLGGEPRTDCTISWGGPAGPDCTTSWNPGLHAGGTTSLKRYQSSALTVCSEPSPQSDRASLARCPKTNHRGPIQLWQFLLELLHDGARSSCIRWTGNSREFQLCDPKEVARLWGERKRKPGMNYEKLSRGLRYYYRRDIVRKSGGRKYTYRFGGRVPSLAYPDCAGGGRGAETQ
# In short: as §1
# [8] = molecular target: T5, ELF3 (Homo sapiens, UniProt P78545 1-371); conditions: protein: recombinant; tags: N-terminal GST; dsDNA, one strand shown
# T5 sequence: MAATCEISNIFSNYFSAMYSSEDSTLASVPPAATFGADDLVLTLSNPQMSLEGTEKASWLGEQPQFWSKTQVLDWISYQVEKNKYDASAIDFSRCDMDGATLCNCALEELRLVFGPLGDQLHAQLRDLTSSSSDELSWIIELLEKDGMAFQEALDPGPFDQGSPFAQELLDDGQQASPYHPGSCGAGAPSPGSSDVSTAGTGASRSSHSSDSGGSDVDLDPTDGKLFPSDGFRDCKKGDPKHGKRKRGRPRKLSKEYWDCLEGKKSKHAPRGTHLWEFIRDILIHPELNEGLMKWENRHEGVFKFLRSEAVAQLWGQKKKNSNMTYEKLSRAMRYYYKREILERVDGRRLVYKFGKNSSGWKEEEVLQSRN
# In short: as §1
# [9] = molecular target: CRX (Homo sapiens, UniProt O43186 1-299); conditions: protein: recombinant; tags: N-terminal GST; dsDNA, one strand shown
# In short: as §1
# [10] = molecular target: ETV1 (Homo sapiens, UniProt P50549 1-477); conditions: protein: recombinant; tags: N-terminal GST; dsDNA, one strand shown
# In short: as §1
# [11] = molecular target: T6, ERF (Homo sapiens, UniProt P50548 1-548); conditions: protein: recombinant; tags: N-terminal GST; dsDNA, one strand shown
# T6 sequence: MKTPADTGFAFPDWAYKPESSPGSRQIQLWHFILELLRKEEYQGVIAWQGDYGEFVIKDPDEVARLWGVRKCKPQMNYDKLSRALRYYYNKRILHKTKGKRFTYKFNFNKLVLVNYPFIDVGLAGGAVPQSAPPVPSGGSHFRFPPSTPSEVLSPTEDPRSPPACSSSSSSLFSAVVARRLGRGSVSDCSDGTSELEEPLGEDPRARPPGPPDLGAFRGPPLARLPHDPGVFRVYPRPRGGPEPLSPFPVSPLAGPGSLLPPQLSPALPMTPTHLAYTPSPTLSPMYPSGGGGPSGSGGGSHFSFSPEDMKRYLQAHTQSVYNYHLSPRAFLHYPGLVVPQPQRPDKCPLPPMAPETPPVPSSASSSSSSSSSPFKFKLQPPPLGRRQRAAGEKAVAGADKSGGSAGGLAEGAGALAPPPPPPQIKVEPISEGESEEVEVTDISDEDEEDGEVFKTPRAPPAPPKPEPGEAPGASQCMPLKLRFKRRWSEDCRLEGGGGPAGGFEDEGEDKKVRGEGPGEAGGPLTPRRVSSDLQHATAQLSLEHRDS
# In short: as §1
# [12] = molecular target: T7, ETV3L (Homo sapiens, UniProt Q6ZN32 1-361); conditions: protein: recombinant; tags: N-terminal GST; dsDNA, one strand shown
# T7 sequence: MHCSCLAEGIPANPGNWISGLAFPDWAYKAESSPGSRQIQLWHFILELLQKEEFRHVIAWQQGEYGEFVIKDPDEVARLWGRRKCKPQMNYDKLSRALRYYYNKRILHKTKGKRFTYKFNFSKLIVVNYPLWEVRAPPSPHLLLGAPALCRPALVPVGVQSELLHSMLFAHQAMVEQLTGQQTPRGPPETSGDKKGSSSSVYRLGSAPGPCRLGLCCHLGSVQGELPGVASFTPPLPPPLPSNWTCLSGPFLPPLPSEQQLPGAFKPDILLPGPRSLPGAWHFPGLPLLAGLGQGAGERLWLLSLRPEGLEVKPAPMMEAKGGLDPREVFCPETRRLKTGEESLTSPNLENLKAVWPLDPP
# In short: as §1
# [13] = molecular target: T8, ETS2 (Homo sapiens, UniProt P15036 1-469); conditions: protein: recombinant; tags: N-terminal GST; dsDNA, one strand shown
# T8 sequence: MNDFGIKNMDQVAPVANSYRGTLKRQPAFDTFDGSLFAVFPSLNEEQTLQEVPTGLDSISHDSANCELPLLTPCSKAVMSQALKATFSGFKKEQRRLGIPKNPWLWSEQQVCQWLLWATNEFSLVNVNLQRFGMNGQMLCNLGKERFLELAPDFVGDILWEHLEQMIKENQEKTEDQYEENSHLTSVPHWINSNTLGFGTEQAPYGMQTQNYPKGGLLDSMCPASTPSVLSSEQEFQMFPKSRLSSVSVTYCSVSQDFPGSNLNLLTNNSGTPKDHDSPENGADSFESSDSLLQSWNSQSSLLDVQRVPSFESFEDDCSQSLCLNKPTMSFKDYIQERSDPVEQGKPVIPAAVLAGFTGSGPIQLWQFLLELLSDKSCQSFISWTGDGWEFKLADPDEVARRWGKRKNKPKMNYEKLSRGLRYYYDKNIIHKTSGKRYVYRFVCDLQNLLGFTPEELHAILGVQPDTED
# In short: as §1
# [14] = molecular target: T9, SPDEF (Homo sapiens, UniProt O95238 1-335); conditions: protein: recombinant; tags: N-terminal GST; dsDNA, one strand shown
# T9 sequence: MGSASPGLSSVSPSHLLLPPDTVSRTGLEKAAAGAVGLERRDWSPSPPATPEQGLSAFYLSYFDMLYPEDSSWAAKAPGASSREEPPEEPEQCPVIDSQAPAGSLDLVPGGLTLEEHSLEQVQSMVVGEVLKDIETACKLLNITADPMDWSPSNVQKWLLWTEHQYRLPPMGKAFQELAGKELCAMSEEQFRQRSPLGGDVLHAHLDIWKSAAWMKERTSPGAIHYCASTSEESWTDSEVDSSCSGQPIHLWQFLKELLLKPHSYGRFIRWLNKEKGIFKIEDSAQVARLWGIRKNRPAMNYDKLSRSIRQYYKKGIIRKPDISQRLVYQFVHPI
# In short: as §1
# [15] = molecular target: T10, ETV7 (Homo sapiens, UniProt Q9Y603 1-341); conditions: protein: recombinant; tags: N-terminal GST; dsDNA, one strand shown
# T10 sequence: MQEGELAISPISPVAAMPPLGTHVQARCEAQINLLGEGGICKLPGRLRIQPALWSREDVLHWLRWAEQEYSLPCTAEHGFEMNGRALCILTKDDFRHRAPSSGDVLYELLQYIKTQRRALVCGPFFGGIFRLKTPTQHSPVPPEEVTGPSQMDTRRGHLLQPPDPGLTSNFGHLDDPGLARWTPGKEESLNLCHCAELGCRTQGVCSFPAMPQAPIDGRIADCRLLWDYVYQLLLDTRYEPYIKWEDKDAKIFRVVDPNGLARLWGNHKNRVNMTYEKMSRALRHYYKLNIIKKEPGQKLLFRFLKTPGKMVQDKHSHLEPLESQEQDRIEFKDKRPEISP
# In short: as §1
# [16] = molecular target: T11, ELF5 (Homo sapiens, UniProt Q9UKW6-2 1-255); conditions: protein: recombinant; tags: N-terminal GST; dsDNA, one strand shown
# T11 sequence: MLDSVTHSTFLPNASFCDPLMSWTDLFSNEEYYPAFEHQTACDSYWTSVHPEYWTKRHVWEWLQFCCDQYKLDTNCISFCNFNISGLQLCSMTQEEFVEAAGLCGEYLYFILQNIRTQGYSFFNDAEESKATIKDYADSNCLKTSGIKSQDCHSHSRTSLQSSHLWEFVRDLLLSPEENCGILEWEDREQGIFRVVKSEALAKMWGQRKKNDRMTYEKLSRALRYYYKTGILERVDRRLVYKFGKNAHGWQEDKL
# In short: as §1
# [17] = molecular target: T12, ETV3 (Homo sapiens, UniProt P41162-2 1-143); conditions: protein: recombinant; tags: N-terminal GST; dsDNA, one strand shown
# T12 sequence: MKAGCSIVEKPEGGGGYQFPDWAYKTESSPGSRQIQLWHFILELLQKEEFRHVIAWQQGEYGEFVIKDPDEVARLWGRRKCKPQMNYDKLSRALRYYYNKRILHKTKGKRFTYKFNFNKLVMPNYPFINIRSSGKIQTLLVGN
# In short: as §1
# [18] = molecular target: ETV6 (Homo sapiens, UniProt P41212 1-452); conditions: protein: recombinant; tags: N-terminal GST; dsDNA, one strand shown
# In short: as §1
# ETV5, sequence (P41161 whole entry): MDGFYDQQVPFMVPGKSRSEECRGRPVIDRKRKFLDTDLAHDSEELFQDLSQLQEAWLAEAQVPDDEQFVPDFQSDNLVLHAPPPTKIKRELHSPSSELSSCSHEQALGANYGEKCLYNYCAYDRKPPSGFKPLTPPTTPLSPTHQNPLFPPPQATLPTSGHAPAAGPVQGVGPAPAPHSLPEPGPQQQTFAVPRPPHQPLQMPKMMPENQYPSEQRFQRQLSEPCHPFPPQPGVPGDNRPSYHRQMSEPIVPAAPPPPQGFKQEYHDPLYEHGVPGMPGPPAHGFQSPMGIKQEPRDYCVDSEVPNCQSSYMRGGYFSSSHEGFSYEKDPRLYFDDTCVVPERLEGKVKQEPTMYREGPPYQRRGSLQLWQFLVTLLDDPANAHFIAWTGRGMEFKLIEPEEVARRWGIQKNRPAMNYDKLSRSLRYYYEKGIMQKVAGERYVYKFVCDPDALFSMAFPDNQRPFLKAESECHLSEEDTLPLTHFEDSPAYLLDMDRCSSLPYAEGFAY
# ETV6, sequence (P41212 whole entry): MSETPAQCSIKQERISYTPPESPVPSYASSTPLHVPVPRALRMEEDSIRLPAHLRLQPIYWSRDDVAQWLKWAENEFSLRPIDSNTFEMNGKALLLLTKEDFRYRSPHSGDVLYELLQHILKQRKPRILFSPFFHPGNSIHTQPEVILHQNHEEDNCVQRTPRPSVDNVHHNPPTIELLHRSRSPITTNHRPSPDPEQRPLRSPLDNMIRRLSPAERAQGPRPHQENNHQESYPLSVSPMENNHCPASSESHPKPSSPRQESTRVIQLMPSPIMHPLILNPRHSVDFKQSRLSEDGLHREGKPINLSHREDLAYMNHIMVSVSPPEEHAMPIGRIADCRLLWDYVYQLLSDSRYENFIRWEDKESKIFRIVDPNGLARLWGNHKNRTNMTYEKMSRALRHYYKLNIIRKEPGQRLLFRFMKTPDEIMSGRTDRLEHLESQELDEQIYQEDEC
# ETV1, sequence (P50549 whole entry): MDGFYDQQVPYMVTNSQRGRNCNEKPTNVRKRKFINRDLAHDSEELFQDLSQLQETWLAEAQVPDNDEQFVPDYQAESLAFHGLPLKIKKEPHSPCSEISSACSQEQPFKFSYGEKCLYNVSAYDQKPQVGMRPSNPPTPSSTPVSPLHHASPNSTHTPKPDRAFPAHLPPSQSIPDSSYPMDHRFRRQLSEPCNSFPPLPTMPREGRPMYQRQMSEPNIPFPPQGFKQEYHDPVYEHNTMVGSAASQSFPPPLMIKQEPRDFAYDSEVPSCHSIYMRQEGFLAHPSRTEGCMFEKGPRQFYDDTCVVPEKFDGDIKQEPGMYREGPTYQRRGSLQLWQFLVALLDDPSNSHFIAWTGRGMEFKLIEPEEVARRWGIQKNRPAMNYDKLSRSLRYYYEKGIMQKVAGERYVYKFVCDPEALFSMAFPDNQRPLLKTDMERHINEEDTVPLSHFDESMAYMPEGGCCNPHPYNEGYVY
# CRX, sequence (O43186 whole entry): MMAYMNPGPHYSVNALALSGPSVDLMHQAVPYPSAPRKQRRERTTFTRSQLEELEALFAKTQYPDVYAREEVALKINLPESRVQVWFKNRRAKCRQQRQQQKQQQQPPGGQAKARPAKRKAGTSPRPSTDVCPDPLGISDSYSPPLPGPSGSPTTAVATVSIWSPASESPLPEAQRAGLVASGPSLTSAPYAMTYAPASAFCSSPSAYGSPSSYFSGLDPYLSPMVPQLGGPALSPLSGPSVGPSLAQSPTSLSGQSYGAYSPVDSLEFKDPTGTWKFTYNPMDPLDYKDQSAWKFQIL
# ELF4, sequence (Q99607 whole entry): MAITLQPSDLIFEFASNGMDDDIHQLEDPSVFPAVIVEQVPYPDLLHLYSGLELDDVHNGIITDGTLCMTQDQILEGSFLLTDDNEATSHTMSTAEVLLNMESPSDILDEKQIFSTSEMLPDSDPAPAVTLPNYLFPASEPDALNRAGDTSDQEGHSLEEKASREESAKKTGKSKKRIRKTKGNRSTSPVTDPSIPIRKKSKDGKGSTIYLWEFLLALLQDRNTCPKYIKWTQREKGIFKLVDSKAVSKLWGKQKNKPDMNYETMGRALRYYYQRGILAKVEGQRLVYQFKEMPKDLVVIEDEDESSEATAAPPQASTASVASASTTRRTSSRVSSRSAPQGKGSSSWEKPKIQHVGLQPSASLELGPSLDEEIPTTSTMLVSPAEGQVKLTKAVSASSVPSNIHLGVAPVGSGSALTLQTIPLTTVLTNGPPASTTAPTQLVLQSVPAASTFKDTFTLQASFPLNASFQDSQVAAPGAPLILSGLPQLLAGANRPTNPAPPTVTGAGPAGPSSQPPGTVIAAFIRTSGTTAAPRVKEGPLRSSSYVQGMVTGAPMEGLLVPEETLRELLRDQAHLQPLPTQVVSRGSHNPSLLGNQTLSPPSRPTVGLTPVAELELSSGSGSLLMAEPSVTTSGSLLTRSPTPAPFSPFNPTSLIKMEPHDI
# HSF1, sequence (Q00613 whole entry): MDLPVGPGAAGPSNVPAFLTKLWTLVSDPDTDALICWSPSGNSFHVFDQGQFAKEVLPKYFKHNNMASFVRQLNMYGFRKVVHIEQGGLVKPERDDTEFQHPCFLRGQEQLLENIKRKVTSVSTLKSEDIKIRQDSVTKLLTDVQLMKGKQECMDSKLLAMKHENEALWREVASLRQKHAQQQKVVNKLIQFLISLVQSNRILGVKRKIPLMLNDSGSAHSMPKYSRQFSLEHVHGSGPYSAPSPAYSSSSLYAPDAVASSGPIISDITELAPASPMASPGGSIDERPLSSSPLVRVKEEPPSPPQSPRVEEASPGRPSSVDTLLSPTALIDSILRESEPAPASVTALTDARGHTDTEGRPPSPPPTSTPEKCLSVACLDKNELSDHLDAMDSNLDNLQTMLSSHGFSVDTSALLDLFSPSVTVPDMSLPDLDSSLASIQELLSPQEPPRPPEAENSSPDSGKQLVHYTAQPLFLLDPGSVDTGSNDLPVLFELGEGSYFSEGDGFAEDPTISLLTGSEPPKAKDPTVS
sequence,measurement,setting,value
TTCAAA,binding signal,[1],"1.25 fold enrichment (6-mer frequency, TF over GST control)"
same,binding signal,[2],"1.26 fold enrichment (6-mer frequency, TF over GST control)"
same,binding signal,[3],"1.25 fold enrichment (6-mer frequency, TF over GST control)"
same,binding signal,[4],"1.35 fold enrichment (6-mer frequency, TF over GST control)"
same,binding signal,[5],"1.26 fold enrichment (6-mer frequency, TF over GST control)"
same,binding signal,[6],"1.33 fold enrichment (6-mer frequency, TF over GST control)"
same,binding signal,[7],"1.34 fold enrichment (6-mer frequency, TF over GST control)"
same,binding signal,[8],"1.43 fold enrichment (6-mer frequency, TF over GST control)"
same,binding signal,[9],"1.28 fold enrichment (6-mer frequency, TF over GST control)"
same,binding signal,[10],"1.32 fold enrichment (6-mer frequency, TF over GST control)"
same,binding signal,[11],"1.26 fold enrichment (6-mer frequency, TF over GST control)"
same,binding signal,[12],"1.27 fold enrichment (6-mer frequency, TF over GST control)"
same,binding signal,[13],"1.25 fold enrichment (6-mer frequency, TF over GST control)"
same,binding signal,[14],"1.23 fold enrichment (6-mer frequency, TF over GST control)"
same,binding signal,[15],"1.19 fold enrichment (6-mer frequency, TF over GST control)"
same,binding signal,[16],"1.21 fold enrichment (6-mer frequency, TF over GST control)"
same,binding signal,[17],"1.23 fold enrichment (6-mer frequency, TF over GST control)"
same,binding signal,[18],"1.27 fold enrichment (6-mer frequency, TF over GST control)"
